The subject of assay [1] is Wnt5a (protein binding on small-molecule microarray). Briefly: small molecules binding Wnt5a protein – biophysical, small-molecule microarray, 635/667 nm fluorescence, primary screen (AID 1142).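 Note: fluorescence read at 667 nm with signal to noise per printed feature.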 The note with it: 635 nm fluorescence, higher = more signal.
The nature of assay [2]: ATP-based viability of Huh7 replicon cells – cell-based, CellTiter-Glo luminescence, basal, 48 h, cytotoxicity control for HCV replication inhibitor project, primary screen (AID 1143).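 Note: Huh7 hepatoma cells carrying a hepatitis C replication reporter with no stimulus; test concentration not given here.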 The note with it: higher = more signal, called active from +8 up or from −8 down. (Replicon systems follow genome replication, usually without infectious particles.)
Assay [3] in a line: basal CRE-LacZ reporter activity in PC12 – cell-based, unstimulated, primary screen (AID 1145). The conditions noted are these: no forskolin, luminescence, 4.5 h, higher = more signal, called active from +8 up or from −8 down.
Assay [4] is described as follows: forskolin-driven CRE-LacZ activity in PC12 – cell-based, CRE-LacZ reporter, forskolin-stimulated, primary screen (AID 1146).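 Note: PC12 cells with 6xCRE LacZ reporter stimulated by forskolin 10 µM; beta-galactosidase reporter signal reflecting CREB driven transcription.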 The conditions noted are these: luminescence, 4.5 h, higher = more signal, called active from +8 up or from −8 down.
The target of assay [5] is Streptavidin (Streptomyces avidinii) (UniProt P22629). Briefly: compounds binding control protein streptavidin – biophysical, small-molecule microarray, 635/667 nm fluorescence, artefact control for SMM compound annotation, primary screen (AID 1147).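 Note: signal reflects streptavidin binding to arrayed compounds as a control protein.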 The note with it: higher = more signal.
Streptavidin (Streptomyces avidinii), sequence (P22629 whole entry, looked up): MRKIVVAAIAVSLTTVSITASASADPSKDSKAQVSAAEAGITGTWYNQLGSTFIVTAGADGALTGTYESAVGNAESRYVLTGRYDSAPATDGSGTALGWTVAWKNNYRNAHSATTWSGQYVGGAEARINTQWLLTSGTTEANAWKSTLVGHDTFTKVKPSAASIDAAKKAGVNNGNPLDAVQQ
The nature of assay [6]: probe aInhba binding on compound microarray – biochemical, small-molecule microarray, 635/667 nm fluorescence, primary screen (AID 1148).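 Note: score merges 667nm spot fluorescence with signal-to-noise for antibody binding to printed compounds.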 The conditions noted are these: higher = more signal.
The target of assay [7] is Torsin-1A (Homo sapiens) (UniProt O14656). Briefly: TOR1A wild-type binding on microarray – cell lysate, small-molecule microarray, lysate, 635/667 nm, primary screen (AID 1149). The conditions noted are these: COS7 hTOR1A-WT lysate, 635 nm fluorescence, higher = more signal.
Torsin-1A (Homo sapiens), sequence (O14656 whole entry, looked up): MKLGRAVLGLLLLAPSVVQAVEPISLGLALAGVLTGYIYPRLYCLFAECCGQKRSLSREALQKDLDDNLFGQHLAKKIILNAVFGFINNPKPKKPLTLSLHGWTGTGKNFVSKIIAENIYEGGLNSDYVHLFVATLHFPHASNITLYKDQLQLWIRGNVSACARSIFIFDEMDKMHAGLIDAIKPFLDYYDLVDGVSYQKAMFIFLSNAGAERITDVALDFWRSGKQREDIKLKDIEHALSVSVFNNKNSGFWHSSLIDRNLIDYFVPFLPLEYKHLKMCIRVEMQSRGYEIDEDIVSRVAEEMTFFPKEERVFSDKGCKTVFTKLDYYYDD
Assay [8] has the same target. As to the kind of experiment: torsin A mutant lysate binding on microarrays – cell lysate, small-molecule microarray, COS7 lysate, 635/667 nm fluorescence, primary screen (AID 1150).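 Note: score pools 667 nm emission and signal to noise measuring lysate protein binding.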 The conditions noted are these: COS7 hTOR1A mutant lysate, 635 nm fluorescence, higher = more signal.
In assay [9] the test system is Sonic hedgehog protein (Shh). Briefly: Sonic hedgehog microarray binding compounds – biochemical, small-molecule microarray, 635/667 nm fluorescence, primary screen (AID 1151).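 Note: Shh protein binding to compounds spotted on small-molecule microarray slides; score combines spot fluorescence intensity with signal-to-noise across triplicate slides.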 The conditions noted are these: 635 nm fluorescence, higher = more signal.
A short description of assay [10]: optical density shifts of acrAB sulA E. coli – strain DRC41, OD650, 48 h, E. coli filamentation inducer project, primary screen (AID 1152).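 Note: E. coli MC1000 strain DRC41 lacking acrAB efflux pump and sulA.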 The conditions noted are these: higher = more signal, called active from +8 up or from −8 down.
The nature of assay [11]: probe aLefty1 binding on compound microarray – biochemical, small-molecule microarray, 635/667 nm fluorescence, primary screen (AID 1153).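 Note: score merges spot fluorescence with signal-to-noise ratio from the scanned slide images.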 The note with it: higher = more signal.
The nature of assay [12]: plasmodial surface anion channel blockers, osmotic lysis – cell-based, P. falciparum Indochina, OD700, 1 h, primary screen (AID 1154). The note with it: P. falciparum Indochina infected RBC osmotic lysis, higher = more signal, called active from +8 up or from −8 down.
A short description of assay [13]: plasmodial surface anion channel blockers, osmotic lysis – cell-based, P. falciparum Indochina, OD700, 2 h, primary screen (AID 1155).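 Note: lysis reports solute entry through the parasite surface anion channel PSAC.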 The conditions noted are these: P. falciparum Indochina infected erythrocytes, higher = more signal, called active from +8 up or from −8 down.
A short description of assay [14]: changes in parasitized red cell lysis, either direction – P. falciparum Indochina, OD700, 3 h, PSAC antagonist project, primary screen (AID 1156). The conditions noted are these: P. falciparum-infected erythrocytes, osmotic lysis, higher = more signal, called active from +8 up or from −8 down.
The nature of assay [15]: plasmodial surface anion channel blockers, osmotic lysis – cell-based, P. falciparum Indochina, OD700, 18 h, primary screen (AID 1157). The conditions noted are these: P. falciparum Indochina infected erythrocytes, osmotic lysis OD700, 18 h; higher = more signal, called active from +8 up or from −8 down.
A short description of assay [16]: S6 kinase pathway phospho-S6 level changes – cell-based, A549, cytoblot, luminescence, serum-stimulated, primary screen (AID 1158).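 Note: serum-stimulated A549 lung adenocarcinoma cells; signal is phosphorylated S6 detected by cytoblot immunostaining with HRP secondary.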 The conditions noted are these: 5 h, higher = more signal.
Assay [17] concerns the target NADPH oxidase 2 (Homo sapiens) (UniProt P04839). As to the kind of experiment: compounds shifting NOX2 Amplex Red fluorescence – cell-based, HEK293-NOX2, PMA-stimulated, NOX inhibitor project, primary screen (AID 1159). Note: test concentration not given here. The note with it: 45 min, higher = more signal, called active from +8 up or from −8 down.
Assay [18] has as its target NADPH oxidase 4 (Homo sapiens) (UniProt Q9NPH5). Briefly: compounds shifting NOX4 Amplex Red fluorescence – cell-based, HEK293-NOX4, tetracycline-induced, NOX inhibitor project, primary screen (AID 1160). The note with it: HEK293-NOX4, Amplex Red H2O2 fluorescence, 45 min; higher = more signal, called active from +8 up or from −8 down.
Assay [19] deals with NADPH oxidase 5 (Homo sapiens) (UniProt Q96PH1). Briefly: compounds shifting NOX5 Amplex Red fluorescence – cell-based, HEK293-NOX5, NOX inhibitor project, primary screen (AID 1161). The note with it: HEK293-NOX5, ionomycin, 45 min, higher = more signal.
NADPH oxidase 5 (Homo sapiens), sequence (Q96PH1 whole entry, looked up): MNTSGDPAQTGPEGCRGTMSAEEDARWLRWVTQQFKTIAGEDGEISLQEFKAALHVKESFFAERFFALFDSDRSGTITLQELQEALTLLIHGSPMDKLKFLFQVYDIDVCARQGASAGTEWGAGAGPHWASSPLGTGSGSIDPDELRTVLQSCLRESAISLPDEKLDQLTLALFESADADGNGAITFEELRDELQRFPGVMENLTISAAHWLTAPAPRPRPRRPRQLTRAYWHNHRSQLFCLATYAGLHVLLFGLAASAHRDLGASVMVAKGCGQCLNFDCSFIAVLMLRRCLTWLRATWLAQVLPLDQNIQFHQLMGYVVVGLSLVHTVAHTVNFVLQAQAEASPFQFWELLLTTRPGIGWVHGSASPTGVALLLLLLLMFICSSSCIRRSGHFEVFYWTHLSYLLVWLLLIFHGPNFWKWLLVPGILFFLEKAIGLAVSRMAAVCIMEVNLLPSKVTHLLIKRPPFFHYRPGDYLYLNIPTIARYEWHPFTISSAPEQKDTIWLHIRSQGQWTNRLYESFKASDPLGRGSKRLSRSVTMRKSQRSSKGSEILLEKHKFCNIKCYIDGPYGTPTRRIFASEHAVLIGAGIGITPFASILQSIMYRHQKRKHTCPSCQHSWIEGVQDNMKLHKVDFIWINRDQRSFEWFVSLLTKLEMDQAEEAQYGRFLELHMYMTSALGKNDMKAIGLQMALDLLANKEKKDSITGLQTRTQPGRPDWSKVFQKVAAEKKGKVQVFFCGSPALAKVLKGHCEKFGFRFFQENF
Assay [20] is described as follows: compound effects on lung adenocarcinoma cell viability – A549, calcein-AM fluorescence, 48 h, basal, profiling panel (AID 1162). Note: test concentration not given here. The conditions noted are these: higher = more signal.

Activity calls are given as the source filed them.

NADPH oxidase 4 (Homo sapiens), sequence (Q9NPH5 whole entry, looked up): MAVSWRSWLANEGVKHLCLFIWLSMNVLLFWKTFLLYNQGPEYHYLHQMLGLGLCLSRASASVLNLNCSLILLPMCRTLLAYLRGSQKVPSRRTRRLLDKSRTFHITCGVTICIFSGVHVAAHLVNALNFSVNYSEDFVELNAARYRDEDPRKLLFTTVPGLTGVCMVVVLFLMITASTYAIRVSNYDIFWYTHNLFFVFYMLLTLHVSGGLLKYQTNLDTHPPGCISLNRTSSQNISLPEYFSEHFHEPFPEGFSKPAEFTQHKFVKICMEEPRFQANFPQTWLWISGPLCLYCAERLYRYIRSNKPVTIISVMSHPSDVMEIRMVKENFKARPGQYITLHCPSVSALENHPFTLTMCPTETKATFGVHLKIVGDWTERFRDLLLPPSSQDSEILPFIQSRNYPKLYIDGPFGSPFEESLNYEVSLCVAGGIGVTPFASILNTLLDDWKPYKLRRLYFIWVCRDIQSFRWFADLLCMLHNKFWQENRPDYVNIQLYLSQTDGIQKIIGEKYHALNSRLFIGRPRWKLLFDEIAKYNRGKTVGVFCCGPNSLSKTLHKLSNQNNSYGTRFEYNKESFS
NADPH oxidase 2 (Homo sapiens), sequence (P04839 whole entry, looked up): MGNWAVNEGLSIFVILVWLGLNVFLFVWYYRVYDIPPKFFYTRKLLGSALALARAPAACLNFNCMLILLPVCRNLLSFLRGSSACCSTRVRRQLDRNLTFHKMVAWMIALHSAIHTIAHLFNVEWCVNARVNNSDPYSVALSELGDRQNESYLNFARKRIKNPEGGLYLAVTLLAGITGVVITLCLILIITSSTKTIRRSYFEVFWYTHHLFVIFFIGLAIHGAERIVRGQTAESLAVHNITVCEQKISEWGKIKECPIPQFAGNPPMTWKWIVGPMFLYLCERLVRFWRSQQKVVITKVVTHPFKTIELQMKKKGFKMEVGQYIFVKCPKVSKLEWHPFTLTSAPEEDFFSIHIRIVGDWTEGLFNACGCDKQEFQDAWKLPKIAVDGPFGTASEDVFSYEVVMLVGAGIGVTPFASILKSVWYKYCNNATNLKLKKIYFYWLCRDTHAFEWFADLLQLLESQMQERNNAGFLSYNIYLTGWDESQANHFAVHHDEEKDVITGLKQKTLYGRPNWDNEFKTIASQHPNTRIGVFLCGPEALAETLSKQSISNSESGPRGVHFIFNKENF

Turning to `C=CCNC(=O)[C@@H]1[C@H]2C(=O)O[C@H](c3ccccc3)[C@H](c3ccccc3)N2[C@H](c2ccc(O)cc2)[C@@]12C(=O)N(C(=O)OCCOC)c1ccc(C#Cc3ccc(OC)cc3)cc12`, the composite z-score came to 0.334 in [1]; 0.256 in [5]; 0.0627 in [6]; 0.808 in the assay with Torsin-1A (Homo sapiens) [7]; 0.54 in the assay with Torsin-1A (Homo sapiens) [8]; 1.06 in assay [9]. This compound registered a composite z-score in assay [11] of -0.0222. Further, the z-score was -2.94 (inactive) in assay [2]; -0.203 (inactive) in assay [3]; 0.417 (inactive) in [4]; 1.58 (inactive) in assay [10]; 2.52 (inactive) in [12]; 1.19 (inactive) in assay [13]. Further, the z-score in assay [14] is -0.264 (inactive); in [15], 0.804 (inactive); in assay [16], -0.0456; in [17], 0.957 (inactive); in assay [18] it was -0.276 (inactive); in assay [19], 1.9. Further, in assay [20], the z-score is -0.413.
Consider `C#CCOc1ccc(C[C@H]2C(=O)O[C@H](Cc3ccccc3)[C@H](/C=C/C3CC3)N2CC#C)cc1`, for which the composite z-score in assay [1] was -0.245; in assay [5] it was -0.0298; in [6], -0.183; in the assay with Torsin-1A (Homo sapiens) [7], 0.498; with Torsin-1A (Homo sapiens) [8] it was 0.212; in assay [9] it was 0.145. In addition, the composite z-score in assay [11] was -0.279. Further, the z-score in [2] was -2.48 (inactive); in [3], -0.414 (inactive); in [4], 0.741 (inactive); in assay [10], 2.04 (inactive); in assay [12] it was 0.57 (inactive); in assay [13], -0.251 (inactive). Further, the z-score in assay [14] is -0.372 (inactive); in assay [15] it was -0.383 (inactive); in [16], 0.242; in assay [17] it was -0.21 (inactive); in [18] it was 0.764 (inactive); in [19] it was -1.52. Moreover, in [20], the z-score is -0.743.
Take `CO[C@H]1O[C@H](CO)[C@@H](OC(=O)Nc2ccccc2)[C@H](OC(=O)Nc2ccccc2-c2ccccc2)[C@H]1OC(=O)Nc1ccccc1-c1ccccc1`: the composite z-score in assay [1] was 0.289; in assay [5], 0.787; in assay [6] it was -0.0506; in the assay with Torsin-1A (Homo sapiens) [7], 0.56; with Torsin-1A (Homo sapiens) [8], 0.679; in assay [9], 0.877. Moreover, the composite z-score in assay [11] worked out at 0.302. The z-score was -5.87 (inactive) in assay [2]; 1.56 (inactive) in [3]; 0.028 (inactive) in assay [4]; 0.663 (inactive) in assay [10]; 3.27 (inactive) in assay [12]; -0.843 (inactive) in assay [13]. In addition, the z-score was -1.21 (inactive) in [14]; -1.81 (inactive) in assay [15]; 0.668 in assay [16]; -6.45 (inactive) in assay [17]; -0.665 (inactive) in [18]; -1.43 in assay [19]. Also, the z-score in [20] is -4.11.
Turning to `CCCCC(=C=CC[C@H](O)c1cccc(OCCO)c1)CCO`, the composite z-score in [1] is -0.0668; in [5] it was -0.209; in assay [6], 0.0355; with Torsin-1A (Homo sapiens) [7], 1.13; with Torsin-1A (Homo sapiens) [8], 0.983; in assay [9] it was 0.242. In [11], this compound came in with a composite z-score of 0.37. For the same compound, the z-score in [2] is -0.081 (inactive); in [3], 4.86 (inactive); in [4], -0.679 (inactive); in [10] it was 0.892 (inactive); in assay [12], 11.4 (active); in assay [13] it was 1.91 (inactive). Further, the z-score in [14] is 1.2 (inactive); in assay [15], 0.774 (inactive); in [16], -0.679; in assay [17] it was 1.06 (inactive); in assay [18] it was 0.362 (inactive); in assay [19], -1.64. Also, in assay [20], the z-score is 1.13.
In the case of `CC(=O)OC(C/C=C\B1OC(C)(C)C(C)(C)O1)c1ccccc1` (stereo not given), the composite z-score in assay [1] is -0.115; in [5] it was -0.748; in assay [6], -0.284; with Torsin-1A (Homo sapiens) [7], -0.611; in the assay with Torsin-1A (Homo sapiens) [8] it was 0.301; in assay [9] it was -0.236. The same compound showed a composite z-score in [11] of -0.147. For the same compound, the z-score in assay [2] is -3.4 (inactive); in assay [3], 3.04 (inactive); in [4] it was -2.27 (inactive); in assay [10], -2.2 (inactive); in [12] it was 0.344 (inactive); in assay [13] it was -0.832 (inactive). Also, the z-score is -0.628 (inactive) in [14]; -1.04 (inactive) in [15]; 3.07 in [16]; -0.889 (inactive) in assay [17]; 0.478 (inactive) in [18]; -2.94 in assay [19]. Moreover, in assay [20], the z-score is 2.43.

Source of the values: PubChem BioAssay.
